Values joined by “and” are separate entries in the source; they are usually repeats but may differ in a detail not shown here. Identical values can stand only once. Records with an inconclusive call do not appear. Where a call stands in place of a potency, no number is given. Active and inactive are the calls of the source. The call rests on the fitted dose curve; in most records, active means well fitted cell-killing curve with a large enough effect in the repeat runs; inconclusive means weak or mixed curves, or effect the other way; inactive means no such curve, though single readings can be large or run the other way.
Potency means the concentration at half of the fitted maximal effect.

A short description of this assay: qHTS assay to identify small molecule agonists of the RXR signaling pathway - cell viability counter screen (AID 1159529). Further: nearly all actives have a fitted effect of over 50% in size. The following applies: RXR-alpha-bla HEK293T viability, CellTiter-Glo, 16 h; series mostly up to 76.8 µM. An excerpt:
National Center for Advancing Translational Sciences [NCATS]
NIH Chemical Genomics Center [NCGC]
U.S. Environmental Protection Agency [EPA]
National Institutes of Environmental Health Sciences [NIEHS]
National Toxicology Program [NTP]
U.S. Food and Drug Administration [FDA]
The Retinoid X receptor (RXR), a nuclear hormone receptor expressed in liver, spleen, placenta, epidermis, central nervous system. These receptors are able to form homo and heterodimers with other nuclear receptors and due to this heterodimerizing ability, RXR functions as master regulators producing diverse physiological effects. Three subtypes of RXR exist; alpha, beta and gamma. Retinoid X receptor alpha (RXR-alpha) has potential roles in metabolic signaling pathways, skin alopecia, dermal cysts, cardiac development, insulin sensitization etc. Therefore screening environmental chemicals on RXR-alpha signaling can be used for the studies focused on such therapeutic applications. For quantification of RXR-alpha ligands signaling, GeneBLAzer RXR alpha-UAS-bla HEK 293T (Life Technologies, Carlsbad, CA) cells containing a beta-lactamase reporter-gene under control of Retinoid X receptor-alpha response element were used to screen Tox21 10K library. The cytotoxicity of the Tox21 compound library against the RXR-alpha HEK 293T cell line was tested in parallel by measuring cell viability using CellTiter-Glo assay (Promega Corporation, Madison, WI) in the same wells.
Tox21 Assay Protocol Summary:
RXR-alpha HEK 293T cells were dispensed at 2,000 cells/6 uL of assay medium containing 2% charcoal-stripped FBS using a Multidrop Combi (ThermoFisher Scientific, Waltham, MA) dispenser. The assay was performed in black wall/clear-bottom 1536-well plates (Greiner Bio-One North America Inc. Monroe, NC). Tetraoctyl ammonium bromide was used as a positive control in the cytotoxicity screen. After the assay plates were incubated at 37 C and 5% CO2 for 5 hr, 23 nL of compounds dissolved in DMSO, positive control or DMSO only were transferred to the assay plate by a Pintool station (Kalypsys, San Diego, CA). The assay plates were incubated at 37 C and 5% CO2 for 16 hr. One uL of LiveBLAzer B/G FRET substrate (Life Technologies) was added using a Flying Reagent Dispenser (FRD) (Aurora Discovery, San Diego, CA) and the plates were incubated at room temperature for 2 hr. Fluorescence intensity (405 nm excitation, 460/530 nm emission) was measured using an Envision plate reader (PerkinElmer, Shelton, CT). For cytotoxicity, 4 uL/well of CellTiter-Glo reagent was added into the assay plates using an FRD. After 30 min incubation at room temperature, the luminescence intensity was measured using a ViewLux plate reader (PerkinElmer).
As for `CCC(C)Cl` (stereo not given), the Potency result was “inactive”.

In the case of `CCC(C)(C)O`, the Potency entry was “inactive”.

As to `CCOC(=O)C1OC1(C)c1ccccc1` (stereo not given), the Potency result is “inactive”.

Consider `CCCCCBr`, for which the Potency entry is “inactive”.

Consider `CCC(C)(C)c1ccc(O)c(C(C)(C)CC)c1`, for which the Potency is 12.2 µM (active) and 12.3 µM (active).

On to `CC(C)(C)OOC(C)(C)CCC(C)(C)OOC(C)(C)C`, for which the Potency result is “inactive”.

With `C#C[C@]1(O)CC[C@H]2[C@@H]3CCC4=CC(=O)CCC4=C3C=C[C@@]21CC`, the Potency entry is “inactive”.

Take `Oc1cccc(Cl)c1`: the Potency entry is “inactive”.

On to `O=CC=O`, for which the Potency entry is “inactive”.

Consider `CCCCCCCCCCCCCCCl`, for which the Potency result is “inactive”.

`C#CC(O)(C=CCl)CC` (stereo not given): the Potency result is “inactive”.

Take `COc1ccccc1N1CCNCC1`: the Potency result was “inactive”.

As to `CC(C)(C)CC(C)(C)c1ccc(O)cc1`, the Potency was 17.4 µM (active) and 23.9 µM (active).

As for `CC(CC(C(N)=O)(c1ccccc1)c1ccccc1)N(C)C` (stereo not given), the Potency entry was “inactive”.

Take `CC(Oc1cc(Cl)c(Cl)cc1Cl)C(=O)O` (stereo not given): the Potency entry was “inactive”.

As to `C=C(Cl)Cl`, the Potency entry was “inactive”.

For `Nc1ccccc1C(=O)OCC(O)CO` (stereo not given), the Potency result is “inactive”.

For `C[C@H]1O[C@H](OC2[C@@H](O)[C@@H](O)C(O)[C@H](O)[C@H]2O)[C@@H](N)C[C@@H]1N=C(N)C(=O)O` (stereo not given in full), the Potency result is “inactive”.

For the molecule `FC(F)OC(F)(F)C(F)Cl` (stereo not given), the Potency result was “inactive”.

For the molecule `c1ccc2sc(SNC3CCCCC3)nc2c1`, the Potency result is “inactive”.

Consider `CCC1CCC(=O)O1` (stereo not given), for which the Potency result was “inactive”.

As for `CN(C1CCCCC1)C1CCCCC1`, the Potency entry was “inactive”.

Turning to `CON(C)C(=O)Nc1ccc(Cl)cc1`, the Potency result is “inactive”.

As to `C=CC(C)(CCC=C(C)C)OC(=O)c1ccccc1N` (stereo not given), the Potency result was “inactive”.

Turning to `CC(C)c1ccc(OP(=O)(Oc2ccc(C(C)C)cc2)Oc2ccc(C(C)C)cc2)cc1`, the Potency was 19.6 µM (active) and 19.5 µM (active).

`CC[N+]1(C)CCCC(OC(=O)C(O)(c2ccccc2)c2ccccc2)C1` (stereo not given): the Potency entry was “inactive”.

Consider `Cc1nnc(-c2ccccc2)c(=O)n1N`, for which the Potency entry was “inactive”.

For the molecule `C[N+](C)(C)CCOC(=O)C(O)(c1ccccc1)c1ccccc1`, the Potency entry was “inactive”.

Regarding `CN1C(=O)CN=C(c2ccccc2)c2cc([N+](=O)[O-])ccc21`, the Potency entry was “inactive”.

For `CN1CC[C@]23c4c5ccc(O)c4O[C@H]2[C@@H](O)C=C[C@H]3[C@H]1C5`, the Potency entry was “inactive”.

Regarding `O=C=NC1CCCCC1`, the Potency result was “inactive”.

Turning to `NC(=O)CF`, the Potency entry is “inactive”.

On to `O=S(=O)(Cl)Cl`, for which the Potency result was “inactive”.

Turning to `Cc1cnc(C2=NC(C)(C(C)C)C(=O)N2)c(C(=O)O)c1` (stereo not given), the Potency entry was “inactive”.

Consider `Nc1cccc2ccccc12`, for which the Potency entry is “inactive”.

`C[N+]1(CCC(C(N)=O)(c2ccccc2)c2ccccc2)CCCCC1`: the Potency entry is “inactive”.

As to `CC(C)(C)NCC(O)c1cc(Cl)c(N)c(C(F)(F)F)c1` (stereo not given), the Potency result was “inactive”.

Turning to `COc1cc(CC#N)cc(OC)c1OC`, the Potency entry is “inactive”.

With `C=CCOC(=O)C(C)(C)OC(=O)c1cc(-n2c(=O)cc(C(F)(F)F)n(C)c2=O)ccc1Cl`, the Potency entry was “inactive”.

For `C[CH2][Hg][S]c1ccccc1C(=O)O`, the Potency is 1.23 µM (active) and 1.51 µM (active).

The values above are taken from PubChem BioAssay (Tox21).
